# The list is not random: actives were taken first. Their share in the collection is about 21%.
# MRP resist rev: MRP-mediated drug resistance reversal; H69AR cells + 2 uM doxorubicin, CellTiter-Glo, 72 h; differential viability (reversal), % at 10 µM; 85,000 compounds, 0.04% hits;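 active = viability drop by adding the cancer drug above about 55%, with treated viability meeting a 40% cutoff, limit read from the data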;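 note: viability without doxorubicin minus viability with 2 µM doxorubicin for each compound; larger differential means the compound sensitizes cells more to doxorubicin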
# CYP2C9 inh: inhibitors of human CYP2C9 | CYP2C9 Supersomes, luciferin-H conversion, luminescence | inhibition, % at 5 µM | 96,000 compounds, 20% hits | AID 777;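 active = blocking of liver enzyme CYP2C9 beyond about 50% at 5 µM, limit read from the data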
# MRP-1 activ: activators of MRP-1 | viability increase, % at 10 µM | H69AR cells + doxorubicin, viability rescue, CellTiter-Glo | 140,000 compounds, 0.61% hits | AID 799;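 active = viability gain under doxorubicin at or above a set limit, the compound median plus 3 SD, cut at about 4.7% in these data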;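 note: MRP-1 overexpressing cells given doxorubicin 25 µM after compound pretreatment; 18-22 h compound pretreatment then 72 h with doxorubicin before readout; 0% = doxorubicin-only wells and 100% = vehicle-treated cells without doxorubicin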
# CYP2C19 activ: increases human CYP2C19 enzyme activity; P33261; recombinant CYP2C19, luciferin-H EGE luminescence; hits give high values; 0 = fully inhibited enzyme, 1 = untreated enzyme; activation factor at 5 µM; 96,000 tested, under 10 active;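 active = activation factor of at least 2 at 5 µM in the primary screen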;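 note: 0 = wells with 2.5 mM tranylcypromine and 1 = vehicle-only wells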
# Target sequence (P33261 whole entry, looked up): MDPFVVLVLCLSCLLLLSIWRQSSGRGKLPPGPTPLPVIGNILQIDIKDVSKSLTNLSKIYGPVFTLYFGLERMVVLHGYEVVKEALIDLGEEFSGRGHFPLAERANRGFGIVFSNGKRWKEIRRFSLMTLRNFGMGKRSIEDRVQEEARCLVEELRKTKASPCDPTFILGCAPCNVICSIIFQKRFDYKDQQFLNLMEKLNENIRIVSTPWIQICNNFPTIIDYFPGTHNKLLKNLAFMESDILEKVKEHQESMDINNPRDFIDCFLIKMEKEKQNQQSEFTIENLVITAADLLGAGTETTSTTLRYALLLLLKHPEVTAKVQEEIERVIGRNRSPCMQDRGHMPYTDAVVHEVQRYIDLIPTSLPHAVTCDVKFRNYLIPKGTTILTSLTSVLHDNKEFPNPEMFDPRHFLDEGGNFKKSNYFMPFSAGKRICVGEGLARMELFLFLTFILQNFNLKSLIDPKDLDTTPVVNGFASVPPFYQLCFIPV
# CYP2C9 activ: CYP2C9 (human) activation. 96,000 compounds, 1.4% hits. activation factor at 5 µM. recombinant CYP2C9, luciferin-H conversion, luminescence; hits give high values; factor 1 = untreated enzyme, 0 = blocked. P11712;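 active = activation factor of 2 or more for CYP2C9 at a 5 µM dose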;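 note: 0 = sulfaphenazole-blocked wells and 1 = vehicle-only wells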
# CYP2C19 inhib: blocks human cytochrome P450 2C19. P33261. CYP2C19 Supersomes, luciferin-H EGE luminescence, 30 min. inhibition, % at 5 µM. 96,000 compounds, 21% hits. AID 778;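 active = CYP2C19 inhibition above a set limit at 5 µM in the primary screen, cut at about 50% in these data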;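 note: plate controls were negative control wells for no effect and 2.5 mM tranylcypromine positive control for full effect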
# Numbers without * were called inactive; · = no result given.
SMILES,MRP resist rev,CYP2C9 inh,MRP-1 activ,CYP2C19 activ,CYP2C9 activ,CYP2C19 inhib
CCOc1cc(C)c(S(=O)(=O)NC2CCCCC2)cc1C,21,44,-3,0.3,0.6,72*
Cc1nn(-c2ccccc2)c2sc(C(=O)OCc3nnc(-c4ccccc4)o3)cc12,3,55*,-1,1,0.5,2
COc1ccc(Cl)cc1C(=O)OCC(=O)NC(=O)c1cccn1C,0,-233,1,0.8,3.3*,22
CN(C)c1ccc(CNCCC2(O)CCOC(C)(C)C2)cc1 (stereo unspecified),1,4,-4,0.5,1,53*
COc1ccc(O[C@H]2C=C[C@@H](c3ccccc3)O[C@@H]2COC(=O)CC/C(C)=N/O[C@@H](C)c2cc(-c3c(C)cc(C)cc3C)no2)cc1,·,·,-2,·,·,·
CCCCCCCCS(=O)c1sc2nc(C)cc(C)c2c1N (stereo unspecified),11,79*,-2,0.1,0.2,88*
COc1ccc(OCCSc2nnc(CCNC(=O)c3ccc(Cl)c(Cl)c3)n2C)cc1,·,38,0,0.7,0.6,29
Cc1c(Cl)cccc1NC(=O)c1ccc(-n2ccnc2)nc1,·,98*,-1,0,0,99*
Cn1ccnc1Sc1nc2ccccc2nc1NS(=O)(=O)c1ccccc1,20,98*,2,1,0,-3
COc1ccc2c(CN(C)c3ccccc3)cc(=O)oc2c1,5,36,-2,0,0.6,97*
CS(=O)(=O)c1ccc2nc(NC(=O)CN3CCN(Cc4ccccc4)CC3)sc2c1,-3,30,-4,0.3,0.7,65*
O=C(Nc1ccc2oc(-c3ccccc3F)nc2c1)c1ccc2c(c1)OCCO2,·,51*,-2,0.5,0.5,49
CCOc1ccc2nc(SCC#N)c(C#N)cc2c1,-9,67*,5.0*,0.9,0.3,11
CCCN1CCN(CCCNC(=O)Cn2nc(-c3ccccc3)ccc2=O)CC1,-1,2,0,1,1,-3
COc1ccccc1-c1cc(-c2cc(Cl)ccc2O)n[nH]1,-2,11,-3,0.9,0.9,8
CCCC(=O)N1CCN(c2ccc(NC(=O)c3cc4ccccc4o3)cc2Cl)CC1,-7,82*,-2,0.2,0.2,81*
CC(C)Cn1c(N)c(S(=O)(=O)c2cccs2)c2nc3ccccc3nc21,-24,65*,-4,0.8,0.3,20
Cc1cc(Cl)ccc1OCCCC(=O)NCC1CCCO1 (stereo unspecified),-5,-131,0,0.7,2.3*,27
COc1ccc2oc(-c3ccccc3)c(C(=O)N3CCOCC3)c2c1,-14,10,-4,0.8,0.9,15
COC(=O)C(NC=O)C(O)(Cc1ccccc1)C(F)(F)F (stereo unspecified),-15,20,-2,0.4,0.8,57*
CC(C)CN(CC(C)C)C(=O)C12CCC(C)(C(=O)O1)C2(C)C (stereo unspecified),13,·,1,·,·,·
COC(=O)c1cccc(NC(=O)CCCOc2ccccc2)c1,6,59*,-1,0.2,0.4,80*
Cc1cc(C)c2c(c1)-c1cc(C)nn1C(c1ccc3c(c1)OCO3)N2 (stereo unspecified),0,20,2,0.7,0.8,33
COc1ccc(C(=O)NN2CC(O)=C(c3nc4ccccc4n3C)C2=N)cc1OC,·,·,1,·,·,·
CCOC(=O)Cc1csc(NC(=O)c2ccc(C)o2)n1,-38,72*,-3,0.3,0.3,73*
SMILES,MRP resist rev,CYP2C9 inh,MRP-1 activ,CYP2C19 activ,CYP2C9 activ,CYP2C19 inhib
COC(=O)CSc1nc(C)c(Oc2ccccc2)c(=O)[nH]1,8,-9,-1,0.4,1.1,64*
CCn1c(SCC(=O)Nc2ccc3c(c2)c2ccccc2n3CC)nnc1-c1ccco1,0,28,-1,0.2,0.7,85*
O=C(CSc1ncccn1)N1CCN(Cc2ccccc2)CC1,10,·,0,·,·,·
Cc1ccccc1Cn1cc(NC(=O)CSc2nc3c(c(C(F)(F)F)n2)CCc2ccccc2-3)cn1,·,81*,-1,0.7,0.2,30
COc1ccc(NC(=O)CSc2nnc(Cn3cnc4ccccc43)n2C)cc1,13,·,-4,·,·,·
COc1ccc(NC(=O)CNS(=O)(=O)c2ccc(Cl)cc2)cc1,1,·,-2,·,·,·
c1ccc(NCc2nc(-c3ccccc3)no2)cc1,24,76*,-1,0.1,0.2,87*
COc1cccc(C(=O)N2CCN(Cc3cccc(F)c3)CC2)c1,9,44,-1,0,0.6,98*
CCCCOc1ccc(N2C(=O)CC(N(O)c3ccccc3)C2=O)cc1 (stereo unspecified),-14,-5,-2,1.1,1.1,-12
C(#CCN1CCC(Cc2ccccc2)CC1)COCCOCc1ccccc1,·,·,-1,·,·,·
CCOC(=O)C(C(C)=O)C(c1ccc(OC)cc1)C(C(C)=O)C(=O)OCC (stereo unspecified),·,-18,-1,1.1,1.2,-8
Cc1ccc(C)c(NC(=O)C2CC(O)CN2C(=O)OC(C)(C)C)c1 (stereo unspecified),·,6,-2,1,0.9,0
O=c1c2ccccc2sn1-c1ccc(S(=O)(=O)N2CCCC2)cc1,·,75*,-3,0.9,0.2,15
Cc1ccc(N(CC(=O)NCc2ccc3c(c2)OCO3)S(=O)(=O)c2c(C)noc2C)cc1,1,57*,-2,0,0.4,98*
Cc1ccc(SC/C(O)=C(\C#N)c2nc3ccccc3s2)cc1,-28,100*,-1,0.5,0,54*
COC(=O)c1cc(-c2ccccc2)sc1NC(=O)c1cc(C)on1,-5,·,1,·,·,·
CCOC(=O)c1nn(C)c(C)c1Cl,·,·,2,·,·,·
COn1c(C)c(C(C)=O)c2c3nonc3ccc21,-10,50*,-1,0.4,0.5,61*
CCCCNC(=O)COC(=O)c1cc(C)nc2ccccc12,-6,-160,-1,0.3,2.6*,75*
N#CCSc1nnc2ccc3ccccc3n12,14,-46,-2,0.8,1.5,16
Cc1cc(N(C)C)nc(SC(C)C)n1,·,-23,-1,1,1.2,-1
O=C(NCCc1ccccc1)C1CCCN1S(=O)(=O)c1ccc(F)cc1 (stereo unspecified),7,·,·,·,·,·
COCCN(C(=O)CCCC(=O)Nc1ccccn1)C(C(=O)NC1CCCC1)c1ccc(C)cc1 (stereo unspecified),13,28,-3,0.5,0.7,47
CCOc1cc(/C=N/NC(=O)COc2cccc(C)c2)ccc1OC(=O)c1cccs1,·,59*,0,0.8,0.4,18
Cc1nc(OCC(=O)c2ccc(Cl)cc2)c(C#N)c2c1COC(C)(C)C2,-24,18,0,0.5,0.8,52*
O=C(CCCOc1ccccc1)Nc1nccs1,11,51*,4,0.1,0.5,86*
O=C(Nc1ccccc1C(=O)O)c1cccc(NC(=O)c2ccc(Br)o2)c1,3,91*,-1,1,0.1,2
O=C1Nc2cc(Cl)c(Cl)cc2N(O)N1c1ccc(Cl)c(Cl)c1,4,54*,-2,0.9,0.5,12
Cc1cc2c(c(=O)n1C)C(Cc1ccccc1)C(C#N)=C(N)O2 (stereo unspecified),11,34,-3,0.2,0.7,83*
